Experimental data reported in the antibiotic and cytotoxicity screens of Wong et al. (2023).
In all, about 39,000 compounds went through this assay and about 500 (1.3%) were called active. The sample as a whole holds a higher share of actives than the screen did.

The compounds below were run on S. aureus RN4220 (assay: growth inhibition call (relative growth <= 0.2)). Details: 50 µM.

SMILES	growth inhibition call
C=CCc1ccc(O)c(OC)c1	active
O=C(C[C@@H]1CC[C@@H]2[C@H](COC[C@@H](O)CN2C(=O)Nc2cccc(Cl)c2)O1)NCCCN1CCOCC1	active
Nc1nc(/C(=N/O)C(=O)N[C@@H]2C(=O)N3C(C(=O)O)=C(/C=C4\CCN([C@@H]5CCNC5)C4=O)CS[C@H]23)ns1	inactive
CO[C@@H]1CC[C@@H]2[C@H]1OCCN2C(=O)N(C)C	inactive
CCCc1c(SCCCOc2ccc(C(C)=O)c(OCCCC(=O)O)c2CCC)ccc(C(C)=O)c1O	active
CCn1c(Cl)nc2c1c(=O)n(C)c(=O)n2C	inactive
NCc1nnnn1-c1ccccc1	inactive
COC(=O)c1c(C)c2c(c(C)c1OC)OC(=O)c1c(C)c(Cl)c(OC)c(Cl)c1O2	inactive
CSc1c(-c2ccc(Cl)cc2)[nH]c2ccccc12	active
COc1ccc2c3c([nH]c2c1)[C@H](CO)N(C[C@]13CCN(CC1)Cc1ccc(cc1)F)C(=O)Nc1ccc(cc1)F	inactive
CCOC(=O)c1ccc(N2NC(=O)/C(=C/c3ccc([N+](=O)[O-])o3)C2=O)cc1	inactive
C[C@@H]1CN([C@H](C)CO)C(=O)Cc2cc(NS(=O)(=O)c3cn(C)cn3)ccc2O[C@H]1CN(C)S(=O)(=O)c1ccccc1	inactive
CCn1cc(C(=O)N2CCN(C)CC2)c(=O)c2cc(S(=O)(=O)N(C)C)ccc21	inactive
NCC1OC(OC2C(CO)OC(OC3C(O)C(N)CC(N)C3OC3OC(CN)C(O)C(O)C3N)C2O)C(N)C(O)C1O.O=S(=O)(O)O.O=S(=O)(O)O.O=S(=O)(O)O (stereo not drawn)	inactive
C[C@@H]1CN([C@H](C)CO)C(=O)Cc2cc(NC(=O)Cn3cnnn3)ccc2O[C@@H]1CN(C)S(=O)(=O)c1ccccc1	inactive
C[C@H](CO)N1C[C@H](C)[C@H](CN(C)CC2CCCCC2)Oc2ccc(NC(=O)Nc3ccc(C(F)(F)F)cc3)cc2C1=O	active
Cn1cnc(S(=O)(=O)N2C[C@H](O)COC[C@H]3O[C@H](CC(=O)NC4CCC4)CC[C@@H]32)c1	inactive
Cc1ccc(OCc2ccc(Cl)cc2)c(C(C)(C)C)c1	inactive
CN(C)CC#Cc1cncc(C(=O)NN)c1	inactive
CC[C@H](C)[C@H](N)C1=N[C@H](C(=O)N[C@@H](CC(C)C)C(=O)N[C@@H]2CCC(=O)[O][Zn][O]C(=O)C[C@H]3NC(=O)[C@H](Cc4c[nH]cn4)NC(=O)[C@@H](Cc4ccccc4)NC(=O)[C@H]([C@@H](C)CC)NC(=O)[C@@H](CCCN)NC(=O)[C@H](CCCCNC(=O)[C@H](CC(N)=O)NC3=O)NC(=O)[C@H]([C@@H](C)CC)NC2=O)CS1	active
C[C@H](CO)N1C[C@H](C)[C@@H](CN(C)S(=O)(=O)c2cn(C)cn2)Oc2ccc(NC(=O)NC3CCCCC3)cc2CC1=O	inactive
O=C(O)C1=C[C@@H](O)[C@H](O)[C@H](O)C1	inactive
O=C1OCCN1N=Cc1ccc([N+](=O)[O-])o1	active

SMILES	growth inhibition call
COc1ccc(CN(C)C[C@@H]2OCCCC[C@@H](C)Oc3ccc(NC(=O)Nc4ccc(C(F)(F)F)cc4)cc3C(=O)N([C@@H](C)CO)C[C@@H]2C)cc1	inactive
O=C(Nc1cc(C(F)(F)F)cc(C(F)(F)F)c1)Nc1cnn(-c2ccc([N+](=O)[O-])cc2)c1C(F)(F)F	inactive
CC(=O)N1[C@H](CO)[C@H](c2ccccc2)[C@H]1CNC(=O)CN1CCOCC1	inactive
C[C@H](CO)N1C[C@H](C)[C@@H](CN(C)Cc2ccc(Cl)c(Cl)c2)Oc2c(NS(=O)(=O)c3ccccc3)cccc2C1=O	inactive
Cc1noc(C)c1S(=O)(=O)Nc1cccc2c1O[C@@H](CN(C)S(=O)(=O)c1ccccc1)[C@@H](C)CN([C@H](C)CO)C2=O	inactive
C[C@@H]1CN([C@@H](C)CO)C(=O)CCCn2nncc2CO[C@H]1CN(C)C(=O)Nc1cccc(C(F)(F)F)c1	inactive
C[C@@H]1CCCCO[C@@H](CN(C)C(=O)Nc2ccc(C(F)(F)F)cc2)[C@H](C)CN([C@H](C)CO)C(=O)c2cc(NS(=O)(=O)c3cn(C)cn3)ccc2O1	inactive
Cc1noc(C)c1NC(=O)Nc1ccc2c(c1)C(=O)N([C@H](C)CO)C[C@H](C)[C@@H](CN(C)C(=O)NC1CCCCC1)OCCCC[C@@H](C)O2	inactive
NCC1OC(OC2C(N)CC(N)C(O)C2OC2OC(CO)C(O)C2O)C(N)C(O)C1O.O=S(=O)(O)O (stereo not drawn)	inactive
C=CC[C@@H](CC(=O)N[C@H](CO)Cc1ccccc1)C(=O)N[C@H](C)COC(=O)[C@@H](CC=C)CC(=O)OC(C)(C)C	inactive
C[C@@H]1CN([C@@H](C)CO)S(=O)(=O)c2ccc(C#CCN(C)C)cc2O[C@H]1CN(C)Cc1cccnc1	inactive
CC1=C(C(=O)O)N2C(=O)[C@@H](NC(=O)[C@H](N)c3ccccc3)[C@H]2SC1	inactive
C[C@@H]1CN([C@H](C)CO)C(=O)c2cccc(NC(=O)Nc3ccc(C(F)(F)F)cc3)c2O[C@H]1CN(C)C(=O)Nc1ccccc1	inactive
CC(C)CC#Cc1cnc2c(c1)C(=O)N([C@@H](C)CO)C[C@H](C)[C@@H](CN(C)C(=O)CCN1CCCCC1)O2	inactive
O=C(N[C@@H](c1ccc(F)cc1)c1ccc2ccccc2n1)C1CCN(CCOc2ccc(F)cc2)CC1	active
CC(=O)O[C@@H]1[C@@H]2OC(=O)[C@H](OC(C)=O)[C@@H]2O[C@H]1n1ccc(=O)[nH]c1=O	inactive
Cc1noc(C)c1S(=O)(=O)N(C)C[C@@H]1Oc2ccc(NS(=O)(=O)c3ccc(F)cc3)cc2C(=O)N([C@H](C)CO)C[C@@H]1C	inactive
O=C(C[C@H]1CC[C@@H]2[C@H](COC[C@@H](O)CN2C(=O)Nc2ccc(Cl)c(Cl)c2)O1)NCc1ccncc1	active
C[C@H]1CN([C@@H](C)CO)S(=O)(=O)c2ccc(C#Cc3ccc(F)cc3)cc2O[C@@H]1CN(C)C(=O)CN(C)C	inactive
C[C@H]1CN([C@@H](C)CO)C(=O)c2cccc(NC(=O)CCCCCC(=O)Nc3ccccc3N)c2O[C@H]1CN(C)C(=O)Nc1cccc2ccccc12	inactive
CO[C@@H]1CN(C)C(=O)c2cc(NC(=O)CC(F)(F)F)ccc2OC[C@@H](C)N(C(=O)C2CCOCC2)C[C@@H]1C	inactive
O=C(C[C@@H]1CC[C@H]2[C@@H](COC[C@H](O)CN2C(=O)Nc2ccc(C(F)(F)F)cc2)O1)NCc1ccncn1	inactive
C[C@H](CO)N1C[C@H](C)[C@H](CN(C)Cc2ccc(-c3ccccc3)cc2)Oc2c(NC(=O)NC3CCCCC3)cccc2C1=O	inactive

SMILES	growth inhibition call
COc1ccccc1CNC(=O)C[C@@H]1CC[C@@H]2[C@H](COC[C@@H](O)CN2C(=O)Nc2ccc(Cl)cc2)O1	active
C[C@H](CO)N1C[C@H](C)[C@H](CN(C)Cc2ccncc2)OCCCC[C@H](C)Oc2ccc(NC(=O)C3CCCCC3)cc2C1=O	inactive
C[C@@H]1CCCCO[C@@H](CN(C)C(=O)Nc2ccc3c(c2)OCO3)[C@H](C)CN([C@@H](C)CO)C(=O)c2cc(NC(=O)Nc3ccccc3)ccc2O1	inactive
O=C(C[C@@H]1CC[C@@H]2[C@H](COC[C@H](O)CN2C(=O)Nc2ccc(Cl)c(Cl)c2)O1)NCc1ccc(Cl)c(Cl)c1	inactive
C[C@@H]1CCCCO[C@@H](CN(C)Cc2ccncc2)[C@H](C)CN([C@H](C)CO)C(=O)c2cc(NC(=O)CCC(F)(F)F)ccc2O1	inactive
Oc1c(Cl)cc(Cl)c(Cl)c1Cc1c(O)c(Cl)cc(Cl)c1Cl	inactive
COc1ccc2c3c([nH]c2c1)[C@@H](CO)N(C[C@]13CN(CCc2ccccc2)C1)C(=O)CN1CCOCC1	inactive
CCCCC/C=C/CCC(=O)N[C@H]1[C@H](Oc2c3cc4cc2Oc2ccc(cc2Cl)[C@@H](O[C@@H]2O[C@H](CO)[C@@H](O)[C@H](O)[C@H]2NC(C)=O)[C@@H]2NC(=O)[C@H](NC(=O)[C@@H]4NC(=O)[C@H]4NC(=O)[C@@H](Cc5ccc(c(Cl)c5)O3)NC(=O)[C@H](N)c3ccc(O)c(c3)Oc3cc(O)cc4c3)c3ccc(O)c(c3)-c3c(O[C@H]4O[C@H](CO)[C@@H](O)[C@H](O)[C@@H]4O)cc(O)cc3[C@@H](C(=O)O)NC2=O)O[C@H](CO)[C@@H](O)[C@@H]1O	active
C[C@H]1CN([C@@H](C)CO)C(=O)c2cc(NC(=O)CCN3CCOCC3)ccc2O[C@H]1CN(C)CC1CCCCC1	inactive
C[N+](C)(C)CCCCCCNC(=O)[C@H]1C[C@H]2C(=O)N[C@@H](CCCC[N+](C)(C)C)C(=O)N2[C@H]1c1ccc(O)cc1	inactive
O=C1NCCN1c1cccnc1	inactive
CO[C@@]1(NC(=O)[C@@H](C(=O)O)c2ccc(O)cc2)C(=O)N2C(C(=O)O)=C(CSc3nnnn3C)CO[C@@H]21	inactive
Nc1cc(=O)[nH]c(=O)n1-c1ccc(Cl)cc1	inactive
CC(C)(Sc1cc(C(C)(C)C)c(O)c(C(C)(C)C)c1)Sc1cc(C(C)(C)C)c(OC(=O)CCC(=O)O)c(C(C)(C)C)c1	inactive
CCCNC(=O)c1cc2c(c(-c3cccc(-c4cccc(F)c4)c3)n1)[C@@H](CCO)N([S@](=O)C(C)(C)C)C2	inactive
Cn1cnc(CCNC(=O)C[C@@H]2CC[C@@H]3[C@H](COC[C@@H](O)CN3C(=O)Nc3ccc(C(F)(F)F)cc3)O2)c1	inactive
C[C@@H]1CCCCO[C@H](CN(C)Cc2ccc(Cl)c(Cl)c2)[C@H](C)CN([C@@H](C)CO)C(=O)c2cc(NC(=O)Nc3ccc4c(c3)OCO4)ccc2O1	inactive
C[C@@H]1CN([C@@H](C)CO)C(=O)c2cc(NC(=O)Cc3ccccc3)ccc2O[C@@H](C)CCCCO[C@H]1CN(C)C(=O)Nc1cccc2ccccc12	inactive
COc1ccc(-c2ccc3c(c2)O[C@H](CN(C)CC2CCOCC2)[C@@H](C)CN([C@H](C)CO)S3(=O)=O)cc1	inactive
C[C@H](CO)N1C[C@H](C)[C@@H](CN(C)Cc2ccc(C(=O)Nc3ccccc3N)cc2)Oc2c(NS(=O)(=O)c3cn(C)cn3)cccc2C1=O	inactive
C#CCn1c(=O)c2c(OC)ccnc2n(C)c1=O	inactive
Cc1ccc(S(=O)(=O)Nc2ccc3c(c2)C(=O)N([C@@H](C)CO)C[C@@H](C)[C@H](CN(C)S(=O)(=O)c2ccc(C)cc2)OCCCC[C@H](C)O3)cc1	inactive
